Assay outcomes (PubChem BioAssay)
Sampled rows, rich in hits. Any-hit rate of the full collection: about 19%.
HepG2 viability = qHTS for Inhibitors of TGF-b: Cytotox Counterscreen; HepG2 CAGA-GFP viability, ATP luminescence, 18 h; Potency, µM (series often up to 46.1 µM), usual class: cytotoxic; hit rate 0.76% among 410,000
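CellTiter-Glo luminescence gave cytotoxicity after 18 hours at 37 degrees C. The cells were HepG2 CAGA-GFP in 1% FBS DMEM, stimulated with 500 pg/mL TGF-beta after compound addition. %Activity was normalised to no-cell wells (complete cell-killing) and DMSO (no toxicity), and curves were fitted and classified.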
IL1B secr inh = qHTS for Inhibitors of Inflammasome Signaling: IL-1-beta AlphaLISA Primary Screen; THP-1 LPS/ATP IL-1B secretion, AlphaLISA, 16 h; stronger effect = lower value; activity change, % at 57.5 µM; hit rate 4.7% among 360,000; AID 743279, 2014; in the data active = activity change below about -50%; inconclusive = mostly about -30% to -49%
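Secreted IL-1B measured by AlphaLISA bead assay after 16 h compound exposure of THP-1 cells; compounds (final up to 57.5 uM) added 1 h before LPS (250 ng/mL) and ATP (1.25 mM) stimulation; lower signal means less secretion.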
DT40 TDP1 CPT = qHTS for Inhibitors of human tyrosyl-DNA phosphodiesterase 1 (TDP1): qHTS in cells in presence of CPT | chicken DT40 Tdp1-/-;hTDP1 cells + 20 nM CPT, ATP luminescence, 48 h | Potency, µM (doses to about 46.2 µM), actives largely listed as inhibitors | hit rate 12% among 420,000 | AID 686979, 2013; note: nearly all actives have a fitted effect of over 55% in size
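Chicken DT40 Tdp1-/- cells stably complemented with human TDP1 were seeded at 400 cells/well in medium containing 20 nM camptothecin, exposed to pin-transferred compounds, and grown at 37 °C for at least 48 hr. Viability was read as ATP luminescence.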
DT40 TDP1 no CPT = qHTS for Inhibitors of human tyrosyl-DNA phosphodiesterase 1 (TDP1): qHTS in cells in absence of CPT; DT40 Tdp1-/- hTDP1 cells, no CPT, ATP luminescence, 48 h; hit rate 15% among 420,000; AID 686978, 2013; Potency, µM (series often up to 46.2 µM), usual class: inhibitors; note: nearly all actives have a fitted effect of over 55% in size
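Stably hTDP1-transfected Tdp1-null chicken DT40 cells were treated with library compounds minus camptothecin and grown for at least 48 hr at 37 °C, after which cellular ATP was quantified by luminescence.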
TGFb SMAD3 inh = qHTS for Inhibitors of TGF-b; HepG2 CAGA-GFP TGF-b/SMAD3 reporter, GFP fluorescence, 18 h; TGF-beta stimulated, 500 pg/mL final; Potency, µM (doses to about 46.1 µM), most hits filed as inhibitors; AID 588855, 2011; hit rate 1.2% among 410,000; note: nearly all actives have a fitted effect of over 65% in size
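HEPG2 CAGA-GFP reporter cells (1000/well, DMEM with 1% FBS) received compounds, then recombinant TGF-beta at 500 pg/mL final for 18 hours at 37 degrees C. Per-cell GFP summed per well was normalised to unstimulated and stimulated DMSO controls before curve fitting.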
TDP1 block = qHTS Assay for Inhibitors of Tyrosyl-DNA Phosphodiesterase (TDP1); recombinant TDP1, AlphaScreen DNA substrate cleavage; Tyrosyl-DNA phosphodiesterase 1 (Homo sapiens), Q9NUW8; hit rate 0.28% among 350,000; Potency, µM (highest dose often 130 µM), most hits filed as inhibitors; note: nearly all actives have a fitted effect of over 40% in size
Target sequence (Q9NUW8 whole entry, looked up): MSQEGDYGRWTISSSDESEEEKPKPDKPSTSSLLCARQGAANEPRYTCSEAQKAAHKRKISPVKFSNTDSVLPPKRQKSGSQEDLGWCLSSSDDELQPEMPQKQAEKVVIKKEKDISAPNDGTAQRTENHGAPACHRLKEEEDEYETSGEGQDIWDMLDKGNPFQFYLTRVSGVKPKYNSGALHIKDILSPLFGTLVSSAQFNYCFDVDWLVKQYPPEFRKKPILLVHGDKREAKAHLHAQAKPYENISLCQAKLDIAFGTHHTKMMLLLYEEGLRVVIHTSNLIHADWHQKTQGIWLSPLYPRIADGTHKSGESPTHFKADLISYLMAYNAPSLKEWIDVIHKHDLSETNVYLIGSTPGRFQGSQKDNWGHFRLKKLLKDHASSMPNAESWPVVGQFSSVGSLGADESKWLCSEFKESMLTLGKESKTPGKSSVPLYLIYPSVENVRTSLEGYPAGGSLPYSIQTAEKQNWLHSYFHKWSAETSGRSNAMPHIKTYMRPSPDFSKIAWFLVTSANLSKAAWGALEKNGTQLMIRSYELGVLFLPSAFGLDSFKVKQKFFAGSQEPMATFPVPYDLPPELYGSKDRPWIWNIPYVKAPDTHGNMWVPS
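E. coli-derived human Tdp1, 1 nM final. Cpd preinc 15 min RT; substrate 15 nM final, 5 min RT; AS bead mix 10 ug/ml final, 10 min RT. Signal loss = tyrosine-FITC cleavage. No-enzyme wells = max signal.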
A number is an active result; n = inactive; u = inconclusive; x = not tested or not shown; [ ] = remark or other dose. Unless noted, calls come from the whole dose curve; as a rule, active = well fitted curve in the direction sought with a large enough effect; inconclusive = small, poorly fitted or top-dose-only effect, or another doubt; inactive = no such curve, though single readings can be large; an effect the other way counts as inactive or inconclusive.

SMILES	HepG2 viability	IL1B secr inh	DT40 TDP1 CPT	DT40 TDP1 no CPT	TGFb SMAD3 inh	TDP1 block
O=C(Nc1ccc(N2CCOCC2)c(Cl)c1)c1ccc(-n2cnnc2)cc1Cl	n	n	u	n	n	n
O=C(NC1CC(=O)N(c2ccc(Cl)cc2)C1)c1ccc(S(=O)(=O)N2CCCC2)cc1 (centres undefined)	n	x	u	u	n	n
CCCNC(=O)C1(C)CCN1C(=O)Cc1ccc(C(C)(C)C)cc1 (centres undefined)	n	n	u	15µM	n	x
COC(=O)c1ccc(Oc2nc3c(c(=O)n(C)c(=O)n3C)n2CCC(C)C)cc1	n	n	u	23µM	n	n
O=C(Nc1nc2ccccc2s1)c1ccc2sc([C@H]3C[C@H](O)[C@@H](CO)O3)nc2c1	n	n	16µM	16µM	n	x
CCC(=O)NC(c1ccc(Cl)cc1Cl)c1ccc2cccnc2c1O (centres undefined)	n	-85.5	5.17µM	5.17µM	u	x
COC(=O)[C@@]1(Cc2ccccc2)[C@H]2C(=O)N(C)C(=O)[C@H]2[C@H]2CN=C(SCc3ccccc3)N21	n	n	15µM	u	n	n
O=C(Cn1nc2ccccc2n1)N1CCOc2ccc(CN3CCc4sccc4C3)cc2C1	x	x	n[9.04 µM]	n	x	x
Cc1[nH]c2ccc(-c3nnc(SCC(=O)c4ccccc4F)o3)cc2c1C	n	n	n	18µM	n	n
Cc1ccc(NC(=S)NCc2ccc3c(c2)OCO3)cc1C	n	-69	n	u	u	n
Cc1cc(=O)[nH]c2nnc(SCc3ccc(F)cc3)n12	n	x	n	n	n	n
COc1c(C)cc(C(=O)C2CCCN(C(=O)c3snnc3C)C2)cc1C (centres undefined)	n	n	n	n	n	x
CC1(C)CCC(=O)N2CC[C@H]3c4cc5ccccc5nc4C[C@@H]1[C@H]32	n	n	n	n	n	x
Nc1ncnc(Nc2ccccn2)c1[N+](=O)[O-]	n	n	n	23.1µM	n	n
CCN(CC)C(=O)C(C)N(C#N)c1nc(SC)nc(N(C)C)n1 (centres undefined)	n	n	n	n	n	n
COc1ccccc1NC(=O)C1=C(C)Nc2nc(SCc3ccccc3F)nn2C1c1ccncc1 (centres undefined)	n	x	n	n	n	n
CCCC[n+]1ccn(C2=C([O-])c3ccccc3C(=O)/C2=N\S(=O)(=O)c2ccc(Cl)cc2)c1	11.2µM	n	8.2µM	9.2µM	10µM	n
Cc1cc2c(c(C)c1CCO[C@@H]1O[C@H](CO)[C@@H](O)[C@H](O)[C@H]1O)C(=O)[C@@H](C)[C@@H]2O	n	n	2.91µM	5.17µM	u	n
CCN(C[C@H]1N[C@@](CC)(C(=O)OC)[C@H]2C(=O)N(C)C(=O)[C@@H]12)S(=O)(=O)c1ccccc1	n	n	n	n	n	n
COCCNC(=O)c1ccc(-n2c(SCc3ccncc3)nc3ccccc3c2=O)cc1	n	-72.9	n	n	n	n
Cc1c(C(=O)OCCOc2ccccc2)[nH]c2c1C(=O)CC(c1ccc(C(C)(C)C)cc1)C2 (centres undefined)	n	x	n	u	n	n
Cc1cc(=O)oc2c(C)c(OCC(=O)N3CCN(c4ccc(F)cc4)CC3)ccc12	n	n	23.1µM	23.1µM	n	n
O=C1c2ccccc2C(=O)N1CCCCN(C(=O)c1cc([N+](=O)[O-])cc([N+](=O)[O-])c1)c1ccc(Cl)cc1	n	n	n	u	n	n
CC(C)Oc1ccc(C(=O)N(Cc2ccco2)Cc2cccs2)cc1	n	x	u	u	n	n
COc1ccc(C(=O)n2cc(C(C)=O)c3ccccc32)cc1	n	n	10µM	15µM	n	x
SMILES	HepG2 viability	IL1B secr inh	DT40 TDP1 CPT	DT40 TDP1 no CPT	TGFb SMAD3 inh	TDP1 block
CSc1ccc(/C=N/n2c(C3CCCCC3)n[nH]c2=S)cc1	n	-61.9	u	u	n	x
Cc1ccc(Nc2nc(-c3ccc(S(=O)(=O)N4CCCC4)cc3)cs2)cc1C	n	u	u	20.6µM	n	n
CCCC[C@@H]1CNCCN1CCc1cc(C(F)(F)F)cc(C(F)(F)F)c1	n	-61	u	21µM	u	x
CCNC(=O)c1cc(NC(=O)COC)cc2nc(-c3ccncc3)n(C)c12	x	x	u	n	x	x
COc1ccc(-c2cc(C(=O)OCC(=O)c3cccc(OC)c3)c3cccc(Cl)c3n2)cc1	n	x	n	n	n	x
CC1CC(Nc2ccccc2)c2ccccc2N1C(=O)c1ccncc1 (centres undefined)	n	n	9.2µM	8.2µM	n	n
CCN(CC)S(=O)(=O)c1ccc2c(c1)c(=O)c(C(=O)NCCc1ccc(OC)c(OC)c1)cn2C	n	n	18µM	u	n	n
COc1ccccc1C(=O)NCC(=O)N/N=C/c1cc(Br)ccc1OCc1ccccc1	n	-77.7	u	23.1µM	n	n
CC(C)(C)C1CCC(=NNC(=O)CN(c2ccccc2)S(C)(=O)=O)CC1 (centres undefined)	n	n	n	n	n	n
Cc1nnc(N2CCC(C(=O)NCCC(C)C)CC2)c2nn(-c3ccc(Cl)cc3)c(C)c12	n	x	u	21µM	u	n
COc1ccc(NC(=O)COc2cc(O)c3c(c2)OC(C)(C)CC3=O)cc1	n	n	u	u	n	x
Cc1cc(C)n(CC(=O)NNC(=O)c2cccc(C(F)(F)F)c2)n1	n	n	n	n	n	n
C=CCc1ccc(OCCCCNC(C)CC)c(OC)c1 (centres undefined)	n	n	u	18.4µM	n	n
COc1ccccc1CNC(=O)CSc1ccc(-c2sc(-c3ccccc3)nc2C)nn1	n	x	u	18.4µM	u	n
COC(=O)c1ccc(CSC2=NC[C@@H]3[C@@H]4C(=O)N(Cc5ccccc5)C(=O)[C@@H]4[C@](C)(C(=O)OC)N23)cc1	n	n	u	16µM	n	n
C=CC[C@@H](CC(=O)N(CCO)Cc1ccccc1)C(=O)N[C@H](COC(=O)[C@@H](CC=C)CC(=O)OC(C)(C)C)Cc1c[nH]c2ccccc12	n	-55.7	18.4µM	23.1µM	12.6µM	n
N#Cc1ccccc1Cn1c(SCC(=O)Nc2ccc(F)cc2)nc2ccccc21	n	x	u	u	n	n
CCOc1ccc(C2CC(=O)Nc3nc(SCc4ccccc4C)[nH]c(=O)c32)cc1OC (centres undefined)	n	x	u	14.6µM	u	n
